In all, about 5,500 compounds went through this assay and about 2,000 (36%) were called active. About 18% were inconclusive and are not listed. No stated cut-off is given here; in the data, active means normalized growth mostly below about 0.91 (no sharp cut-off); inconclusive means no clear call, values can overlap the other calls; inactive means mostly above about 0.92. Some of the results follow.
Experiment: chemical genetic growth profiling, strain panel (AID 1159580);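 further: tested at 20 µM; growth read once vehicle control cultures reached saturation at 30 °C; 1 = growth at the plate median or of vehicle wells; lower values mean less growth of the strain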
Settings: growth OD
[1] = S. cerevisiae deletion strains, locus YAL013W, strain DEP1, active compounds read low
[2] = S. cerevisiae deletion strains, locus YBR229C, strain ROT2, active compounds read low
[3] = S. cerevisiae deletion strains, locus YCL061C, strain MRC1, active compounds read low
[4] = S. cerevisiae deletion strains, locus YDL101C, strain DUN1, active compounds read low
[5] = S. cerevisiae deletion strains, locus YDR150W, strain NUM1, active compounds read low
[6] = S. cerevisiae deletion strains, locus YEL061C, strain CIN8, active compounds read low
[7] = S. cerevisiae deletion strains, locus YGR078C, strain PAC10, active compounds read low
[8] = S. cerevisiae deletion strains, locus YHR030C, strain SLT2, active compounds read low
[9] = S. cerevisiae deletion strains, locus YHR087W, strain rtc3, active compounds read low
[10] = S. cerevisiae deletion strains, locus YJR043C, strain POL32, active compounds read low
[11] = S. cerevisiae deletion strains, locus YKL190W, strain CNB1, active compounds read low
[12] = S. cerevisiae deletion strains, locus YLR039C, strain RIC1, active compounds read low
[13] = S. cerevisiae deletion strains, locus YLR058C, strain SHM2 (second series), active compounds read low
[14] = S. cerevisiae deletion strains, locus YLR085C, strain ARP6, active compounds read low
[15] = S. cerevisiae deletion strains, locus YLR262C, strain YPT6, active compounds read low
[16] = S. cerevisiae deletion strains, locus YML094W, strain GIM5, active compounds read low
[17] = S. cerevisiae deletion strains, locus YMR219W, strain ESC1, active compounds read low
[18] = S. cerevisiae deletion strains, locus YMR263W, strain SAP30, active compounds read low
[19] = S. cerevisiae deletion strains, locus YNL128W, strain TEP1, active compounds read low
[20] = S. cerevisiae deletion strains, locus YNL298W, strain CLA4 (second series), active compounds read low
[21] = S. cerevisiae deletion strains, locus YNL322C, strain KRE1, active compounds read low
[22] = S. cerevisiae deletion strains, locus YNR030W, strain Alg12, active compounds read low
[23] = S. cerevisiae deletion strains, locus YPL055C, strain LGE1, active compounds read low
[24] = S. cerevisiae deletion strains, locus YPL241C, strain CIN2, active compounds read low
[25] = S. cerevisiae deletion strains, locus YPR135W, strain CTF4, active compounds read low

Measured: normalized growth

CCOC(=O)C(=CNNS(=O)(=O)c1cc(C(F)(F)F)cc(C(F)(F)F)c1)C(=O)OCC
inactive: [1] 1.01 | [2] 0.997 | [3] 0.979 | [4] 0.929 | S. cerevisiae deletion strains, locus YDL134C, strain PPH21, active compounds read low 1 | [5] 1 | [6] 1.01 | [7] 0.967 | [8] 1 | [9] 0.96 | [10] 0.973 | [11] 0.992 | [12] 0.931 | [13] 0.954 | [14] 1.03 | [15] 0.968 | [16] 0.988 | [17] 0.989 | [18] 1.04 | [19] 0.945 | [20] 1 | [21] 0.993 | [22] 1 | [23] 1.03 | [24] 1.02 | [25] 0.964

O=S(=O)(NCCc1ccncc1)c1cc(C(F)(F)F)cc(C(F)(F)F)c1
inactive: [1] 1 | [2] 0.988 | [3] 0.963 | [4] 0.966 | [5] 0.913 | [6] 1 | [7] 0.987 | [8] 1.01 | [9] 1.07 | S. cerevisiae deletion strains, locus YJL187C, strain SWE1, active compounds read low 1.01 | [10] 0.964 | S. cerevisiae deletion strains, locus YJR075W, strain HOC1, active compounds read low 1.02 | [11] 1.01 | [12] 0.976 | [13] 1 | [14] 1.05 | [15] 1.03 | [16] 1.02 | [17] 0.993 | [18] 1.01 | [19] 0.989 | S. cerevisiae deletion strains, locus YNL153C, strain GIM3, active compounds read low 0.994 | [20] 0.986 | [21] 1 | [22] 1.03 | S. cerevisiae deletion strains, locus YOL006C, strain TOP1, active compounds read low 0.976 | [23] 1.02 | [24] 0.98 | [25] 0.942 | S. cerevisiae strains, strain wild type, active compounds read low 0.979

Cc1noc(C)c1S(=O)(=O)Nc1csc(C(F)(F)F)c1-c1ccccc1
inactive: S. cerevisiae deletion strains, locus YAR019C, strain CDC15, active compounds read low 0.976 | S. cerevisiae deletion strains, locus YBL105C, strain PKC1, active compounds read low 0.982 | S. cerevisiae deletion strains, locus YBR135W, strain CKS1, active compounds read low 0.983 | S. cerevisiae deletion strains, locus YBR136W, strain MEC1, active compounds read low 0.978 | S. cerevisiae deletion strains, locus YBR160W, strain CDC28, active compounds read low 0.982 | S. cerevisiae deletion strains, locus YDL017W, strain CDC7, active compounds read low 0.979 | S. cerevisiae deletion strains, locus YDL028C, strain MPS1, active compounds read low 0.973 | [4] 0.97 | S. cerevisiae deletion strains, locus YDL108W, strain KIN28, active compounds read low 0.985 | S. cerevisiae deletion strains, locus YDL132W, strain cdc53, active compounds read low 0.977 | S. cerevisiae deletion strains, locus YDL214C, strain PRR2, active compounds read low 0.997 | S. cerevisiae deletion strains, locus YDR052C, strain DBF4, active compounds read low 0.979 | S. cerevisiae deletion strains, locus YDR054C, strain cdc34, active compounds read low 0.973 | S. cerevisiae deletion strains, locus YDR226W, strain ADK1, active compounds read low 0.979 | S. cerevisiae deletion strains, locus YDR477W, strain SNF1, active compounds read low 1.04 | S. cerevisiae deletion strains, locus YER123W, strain YCK3, active compounds read low 1.05 | S. cerevisiae deletion strains, locus YER133W, strain GLC7, active compounds read low 1.02 | S. cerevisiae deletion strains, locus YFL009W, strain cdc4, active compounds read low 0.969 | S. cerevisiae deletion strains, locus YFL029C, strain CAK1, active compounds read low 0.979 | S. cerevisiae deletion strains, locus YFR003C, strain YPI1, active compounds read low 0.983 | S. cerevisiae deletion strains, locus YFR019W, strain FAB1, active compounds read low 1.01 | S. cerevisiae deletion strains, locus YFR028C, strain CDC14, active compounds read low 0.97 | S. cerevisiae deletion strains, locus YGR040W, strain KSS1, active compounds read low 1.04 | S. cerevisiae deletion strains, locus YGR052W, strain FMP48, active compounds read low 1.12 | S. cerevisiae deletion strains, locus YGR092W, strain DBF2, active compounds read low 1.02 | [8] 1.09 | S. cerevisiae deletion strains, locus YHR079C, strain IRE1, active compounds read low 1.06 | S. cerevisiae deletion strains, locus YHR082C, strain KSP1, active compounds read low 1.08 | S. cerevisiae deletion strains, locus YHR205W, strain SCH9, active compounds read low 1 | S. cerevisiae deletion strains, locus YIL147C, strain SLN1, active compounds read low 0.975 | S. cerevisiae deletion strains, locus YJL095W, strain BCK1, active compounds read low 1.07 | S. cerevisiae deletion strains, locus YJL128C, strain PBS2, active compounds read low 0.957 | S. cerevisiae deletion strains, locus YJL157C, strain FAR1, active compounds read low 1.01 | S. cerevisiae deletion strains, locus YJR016C, strain ILV3, active compounds read low 0.982 | S. cerevisiae deletion strains, locus YJR066W, strain TOR1 (second series), active compounds read low 1.04 | S. cerevisiae deletion strains, locus YJR066W, strain TOR1, active compounds read low 1.07 | S. cerevisiae deletion strains, locus YKL048C, strain ELM1, active compounds read low 0.973 | S. cerevisiae deletion strains, locus YKL067W, strain YNK1, active compounds read low 1 | S. cerevisiae deletion strains, locus YKL101W, strain HSL1, active compounds read low 0.978 | S. cerevisiae deletion strains, locus YKL193C, strain SDS22, active compounds read low 0.976 | S. cerevisiae deletion strains, locus YKL203C, strain TOR2, active compounds read low 1.08 | S. cerevisiae deletion strains, locus YLR113W, strain HOG1, active compounds read low 1.04 | S. cerevisiae deletion strains, locus YLR133W, strain CKI1, active compounds read low 1.01 | S. cerevisiae deletion strains, locus YLR403W, strain SFP1, active compounds read low 1.05 | S. cerevisiae deletion strains, locus YML070W, strain DAK1, active compounds read low 1.04 | S. cerevisiae deletion strains, locus YMR001C, strain CDC5, active compounds read low 0.971 | S. cerevisiae deletion strains, locus YMR205C, strain PFK2 (second series), active compounds read low 0.995 | S. cerevisiae deletion strains, locus YMR277W, strain FCP1, active compounds read low 0.98 | S. cerevisiae deletion strains, locus YNL006W, strain LST8, active compounds read low 0.98 | S. cerevisiae deletion strains, locus YNL020C, strain ARK1, active compounds read low 0.993 | S. cerevisiae deletion strains, locus YNL161W, strain CBK1, active compounds read low 0.972 | S. cerevisiae deletion strains, locus YNL183C, strain NPR1, active compounds read low 1.06 | S. cerevisiae deletion strains, locus YNL207W, strain RIO2, active compounds read low 0.978 | S. cerevisiae deletion strains, locus YNL222W, strain SSU72, active compounds read low 0.98 | S. cerevisiae deletion strains, locus YNL307C, strain MCK1 (second series), active compounds read low 1 | S. cerevisiae deletion strains, locus YOL078W, strain AVO1, active compounds read low 0.978 | S. cerevisiae deletion strains, locus YOL136C, strain PFK27, active compounds read low 1.02 | S. cerevisiae deletion strains, locus YOR061W, strain CKA2, active compounds read low 0.985 | S. cerevisiae deletion strains, locus YOR119C, strain RIO1, active compounds read low 1.02 | S. cerevisiae deletion strains, locus YOR231W, strain MKK1, active compounds read low 1.05 | S. cerevisiae deletion strains, locus YOR329C, strain SCD5, active compounds read low 0.975 | S. cerevisiae deletion strains, locus YPL031C, strain PHO85, active compounds read low 1.03 | S. cerevisiae deletion strains, locus YPL153C, strain RAD53, active compounds read low 1.04 | S. cerevisiae deletion strains, locus YPL204W, strain HRR25, active compounds read low 1.04 | S. cerevisiae deletion strains, locus YPL209C, strain IPL1, active compounds read low 0.975 | S. cerevisiae deletion strains, locus YPL256C, strain CLN2, active compounds read low 1.01 | S. cerevisiae deletion strains, locus YPR025C, strain CCL1, active compounds read low 0.98 | S. cerevisiae deletion strains, locus YPR106W, strain ISR1, active compounds read low 0.981 | S. cerevisiae deletion strains, locus YPR111W, strain DBF20, active compounds read low 0.97 | S. cerevisiae deletion strains, strain NNK1, active compounds read low 0.964 | S. cerevisiae deletion strains, strain TSCII, active compounds read low 0.983
